The whole screen tested about 69,000 compounds, of which about 8,600 (12%) showed an effect of 50% or more. Only a selection was taken, and strong results are over-represented in it overall.
Test system: Plasmodium berghei
Test: Screen against P. berghei liver stage (PbLuc), transformed with Luciferase, at 10uM
Type: functional, HepG2
Conditions: tested at 10 uM

| Structure (SMILES) | INHIBITION [%] |
| --- | --- |
| CC1CN(C)CCN1C(=O)Nc1nc(-c2ccco2)cs1 (centres undefined) | 14 |
| CCN1CCCCC1C(=O)Nc1cccc(-c2nnc[nH]2)c1 (centres undefined) | 19.7 |
| CCOc1cc2c(cc1CNC(Cc1cccs1)c1nccs1)OCO2 (centres undefined) | 52 |
| CCn1cc(C(=O)Nc2ccccc2C(=O)OC)cn1 | 21.5 |
| Cn1nccc1-c1cc(C2CCN(S(C)(=O)=O)CC2)ccn1 | 42.4 |
| CCc1oc(C(=O)NC(C)Cc2cnccn2)cc1CN1CCCC1 (centres undefined) | 30 |
| CN(CCOCC1CC1)C(=O)Nc1ccc([S+](C)[O-])c(F)c1 (centres undefined) | 41.3 |
| O=C(O)CCc1cc2n(n1)CCN(Cc1cnc(N3CCCC3)nc1)C2 | 7.43 |
| CCn1ncc(S(=O)(=O)NC(C)c2cc(OC)ccc2OC)c1C (centres undefined) | 32.3 |
| CN1C(=O)COc2ccc(NC(=O)CCc3nc4cccnc4[nH]3)cc21 | 39.7 |
| c1cnc(-c2nn3c(CN4CCCCC4)nnc3s2)cn1 | 6.83 |
| CCC(=O)N1CCC(O)(c2ncc(OC)nc2OC)CC1 | 0.0932 |
| Cc1cccc(C)c1OCCCN1CCN(CC2CCCO2)CC1 (centres undefined) | 67.1 |
| COc1ccccc1[C@@H]1CN(Cc2csc(C(C)=O)c2)C[C@H]1C(=O)O | -82.7 |
| CC(C)CN(Cc1ccccn1)Cc1ccccc1C(=O)O | 38.6 |
| CCC(NC(=O)c1cc(CC(C)C)nn1C)c1ccnn1C (centres undefined) | -18.2 |
| CNCCc1nc2cc(F)ccc2[nH]1 | -2.37 |
| c1cc(N2CCC(CN3CCOCC3)CC2)c2sccc2n1 | 73.8 |
| Cc1n[nH]c(C)c1S(=O)(=O)N(C)Cc1nn(C)c(Cl)c1Cl | 23.8 |
| CS(=O)(=O)N1CC[C@H]2[C@H](C[C@@H](Cn3cncn3)N2CC2CC2)C1 | -28.2 |
| COc1ccccc1CC(C)CC(=O)O (centres undefined) | 29.3 |
| COc1ccc(C2Nc3cc(Cl)ccc3C3=NCCN32)cc1O (centres undefined) | 28 |

| Structure (SMILES) | INHIBITION [%] |
| --- | --- |
| CN(CC(=O)N1CCc2[nH]c3ccc(F)cc3c2C1)CC1OCCO1 | 22.9 |
| CCN(CC)C(=O)Cn1ccc2cc(NC(=O)NC3CC3)ccc21 | -22.91 |
| CCn1nc2c(cc1=O)CN(CCCN1CCCC1=O)CC2 | 16.8 |
| O=C(CCNC(=O)N1CCC(c2ccccc2)C1)N1CCCCC1 (centres undefined) | -24.5 |
| O=C1CC(c2ccc(O)cc2)c2c(c(C(=O)O)cn2-c2ccccc2)N1 (centres undefined) | 25.2 |
| c1coc(CN2CCOC3(COCCN(Cc4ccncc4)C3)C2)c1 (centres undefined) | 31.7 |
| CCCc1nc(N2CCN(Cc3ccccn3)CC2)c2cnn(C)c2n1 | 27.6 |
| Cc1ccc(CN2CCc3onc(C(=O)NCCN(C)C)c3C2)o1 | 54.4 |
| Cc1cccc(COC[C@]23COC[C@H]2CN(C(=O)c2ccsc2)C3)n1 | -29.9 |
| Cc1ccccc1C1(C(=O)NCCN2CCCC2)CCOCC1 | 44.8 |
| Cn1cccc1C(=O)N1CCC2(CC1)CN(c1ccccn1)CCO2 | 28.5 |
| O=C(CC1C=CCC1)N1CCc2ncnc(NCc3ccon3)c2CC1 (centres undefined) | 34.5 |
| Cn1ncc(NCc2cc(F)cc(F)c2)c(Cl)c1=O | 8.48 |
| O=C(CCc1ccccc1)N1CCn2cc(CN3CCCC3)nc2C1 | 41.4 |
| COCCn1cc(NC(=O)NCC2CCN(c3ccccc3)C2)cn1 (centres undefined) | 22.8 |
| COc1ccc(Cc2noc(-c3ccc(NC(C)CO)nc3)n2)cc1 (centres undefined) | 52.2 |
| C=C1C(C)(C)[C@@H]2CC[C@]1(C(=O)N1CCC(n3cc(CCO)nn3)CC1)C2 | -10.9 |
| N#Cc1cc(S(N)(=O)=O)ccc1N1CCN(c2ccccc2)CC1 | -33.7 |
| c1cn(-c2cncc(C3CCNCC3)n2)cn1 | -64.7 |
| Cc1ncsc1C(=O)NCc1ccc(-c2n[nH]cc2C(=O)N(C)C)cc1 | -3.05 |
| c1ccc(CO[C@@H]2CN(Cc3nccs3)[C@@H]3COC[C@@H]32)nc1 | 59.3 |
| CCN1CCn2cc(CNC(=O)c3cnn(C)c3)nc2C1 | -18.4 |

| Structure (SMILES) | INHIBITION [%] |
| --- | --- |
| O=C(N1CCOCC1)N1CCC(Nc2ccncn2)CC1 | 29.4 |
| Cc1cccc(CN2C(=O)OCC2CO)c1F (centres undefined) | -21.8 |
| CCCOCC1CCN(C(=O)c2cnc(-c3cccnc3)nc2O)C1 (centres undefined) | -27.3 |
| CSc1ccc(CN(C)C(=O)c2cc3c([nH]c2=O)CCCC3=O)cc1 | 7.99 |
| CCc1cc2cc(OC)c(OC)cc2nc1SCCN1CCCCC1 | 43.4 |
| O=c1cc2c(nn1CN1CCN(c3ccccc3)CC1)CCCC2 | 38.9 |
| CC(O)CN(C)S(=O)(=O)c1ccc(C#N)cc1F (centres undefined) | 64.6 |
| CC(C)N1CCC(Cc2cncc(-c3ccccc3C(=O)O)n2)C1 (centres undefined) | 15.9 |
| COc1cc(N2C[C@H]3CN(CCN4CCCC4)C(=O)[C@H]3C2)ncn1 | 17.2 |
| CC(=O)N1CCC2(CC1)c1ncc(-c3cccnc3)n1CCN2C | 58.4 |
| Cc1nc2cc(=O)[nH]n2c(C)c1CC(=O)Nc1cnn(C)c1 | 15 |
| COc1ccccc1OCCN1CCC(N2CCNC2=O)CC1 | 36.4 |
| Cc1nn(-c2ccc(C(=O)O)cc2)c2c1C(CC(C)C)SCC(=O)N2 (centres undefined) | 10.6 |
| COCc1cnc2n1CCN(C(=O)C1=CCCCC1)C2C (centres undefined) | 14.2 |
| O=C(c1cc(-c2ccco2)cs1)N1CCCC1 | -12.2 |
| CCC1(CC)CC(=O)N(CC(O)c2ccc(F)cc2)C1=O (centres undefined) | -15 |
| c1cnc(-c2nc(CN3CCOC(Cn4cncn4)C3)cs2)nc1 (centres undefined) | 88.1 |
| Cc1ccc(C)c(NC(=O)Cn2nc(C)c(C#N)c2N)c1 | 14.6 |
| CCCc1ccc(CN2CCC3(CCC(=O)N(C)CC3)CC2)o1 | 21.2 |
| CN(Cc1ccc(O)cc1)C(=O)NCc1nnc2n1CCCCC2 | -9.76 |
| CCC1CN(CC(=O)NCC(C)C)CCO1 (centres undefined) | 30.9 |
| CC(C)Cc1ncc2c(n1)CN(C(=O)Cn1c(=O)oc3ccccc31)C2 | 54.5 |

| Structure (SMILES) | INHIBITION [%] |
| --- | --- |
| CN(Cc1cccnc1)CC1CC12CCN(c1nncs1)CC2 (centres undefined) | 16.9 |
| Cc1cc(-n2c(C)cn(CN(C)Cc3ccccc3)c2=O)no1 | -5.64 |
| Cc1cccc(N2CC[C@H]3[C@H](CO[C@@H]3CN(C)Cc3ccco3)C2)n1 | 65.3 |
| O[C@H]1CN(Cc2ccnc(N3CCCC3)n2)CC[C@@]12CCCO2 | -14.2 |
| Cc1nn(C2CCS(=O)(=O)C2)c(O)c1Cc1ccc(Br)cc1 (centres undefined) | 43.4 |
| CC(Cn1ccnc1)NC(=O)C1(c2ccccc2)CC1 (centres undefined) | 46.2 |
| CN(C)c1cc(CNC(=O)Nc2nncs2)ccn1 | -2.19 |
| O=C(Cc1ccsc1)N1CCC(Cn2cc(CCO)nn2)CC1 | 57.1 |
| COCCn1ccc2cc(NC(C)=O)ccc21 | 18.2 |
| Cc1nnc2ccc(N3CCN(Cc4nccn4C)CC3)nn12 | 43.4 |
| O=C(c1c[nH]cn1)N1CCC(F)(F)C2(CCN(c3cnccn3)C2)C1 (centres undefined) | 52.3 |
| COc1ccc(OC)c(CN(C)c2nc3c(cnn3C)c(=O)[nH]2)c1 | 4.3 |
| FC(F)(F)C1CN(Cc2cccc(-c3ccccn3)c2)CCO1 (centres undefined) | 4.93 |
| CC(C)c1nccn1C1CCCN(C(=O)c2nccnc2N)C1 (centres undefined) | 41.5 |
| Fc1ccc(C2(NCc3ccccc3)CCOCC2)cc1 | 4.48 |
| Cc1c(C(=O)NC2CCCOC2)nnn1-c1ccc(Cl)cc1F (centres undefined) | 55.5 |
| O=C(NCc1ccccn1)[C@@H]1COC[C@H]2CN(C3CCOCC3)C[C@H]21 | 29.6 |
| OC1(CNCCSCc2ccccc2)CCCNC1 (centres undefined) | 55.4 |
| O=C(c1ccccc1)N1CC[C@H]2C[C@@H](c3nnc(C4CC4)o3)O[C@@H]2C1 | 38.5 |
| Cc1nc(C)n(C2CCCN(C(=O)c3cccc4cn[nH]c34)C2)n1 (centres undefined) | 56 |
| COc1nc2ccn(CCc3cnccn3)c(=O)c2cc1C#N | 72.6 |
| CC(Cn1cccn1)n1cnc2ccc(F)cc2c1=O (centres undefined) | 35 |

| Structure (SMILES) | INHIBITION [%] |
| --- | --- |
| Cc1ccc(CS(=O)(=O)CC(=O)NCCCOC(C)C)cc1 | 15.6 |
| CCN1CCC(CNC(=O)c2cc(Cl)c[nH]2)CC1 | 7.39 |
| CCC(C)N1CCc2nc(N3CCCC3)nc(NC(C)C)c2C1 (centres undefined) | 2.59 |
| Fc1ccc2c(c1)C1(CCNCC1)CC2OCC1CC1 (centres undefined) | -5.63 |
| Cc1ccc(-c2nc(CN3CCn4c(nnc4C4CC4)C3)co2)c(C)c1 | 54.4 |
| Cn1ccnc1CN1CCc2c(COCC3CC3)nn(C)c2C1 | 38.5 |
| COc1c(CNCCNC(=O)c2ccccc2)c(C)nn1C | 15.3 |
| CC(C)c1ncncc1C(=O)NCCN1CCCCCC1 | 35.4 |
| CCC[C@@H]1CN(C(=O)c2ccccc2C(C)=O)C[C@H]1N(C)C | 8.92 |
| Cc1cccc(N2CCCN=C2NC(=O)c2cccc(Cl)c2)c1 | -25.5 |
| CCN(CC1CCOCC1)C(=O)C1CC(=O)N(Cc2cccnc2)C1 (centres undefined) | 53.2 |
| CCc1cc(=O)[nH]c(-c2ccc(NC(CO)CC(C)C)nc2)n1 (centres undefined) | -27.4 |
| CC1CCN(c2ccc3c(-c4ncc(C(=O)O)s4)noc3c2)CC1 | 23.1 |
| CCn1ccnc1CN1CCN(C(C)C(=O)NCc2ccco2)CC1 (centres undefined) | 18.6 |
| COc1ccc(C(=O)N2CCCC(n3nc(C)nc3C)C2)c(OC)c1 (centres undefined) | 52.3 |
| CSCC(=O)N1CCCC(n2ccnc2C(C)C)C1 (centres undefined) | 45.4 |
| Cn1cc(-c2nc(C(=O)N3CCCC3Cn3cccn3)cs2)cn1 (centres undefined) | 40.2 |
| CCC(=O)N1CCCC(c2ncc3c(n2)CCN(C)C3)C1 (centres undefined) | 10 |
| O=C(c1ccco1)N1CCO[C@@H]2CN(c3ncc(F)cn3)CC[C@@H]2C1 | 42.6 |
| Cc1csc(NC(=O)CN2CCC(c3ccnn3CCO)CC2)n1 | 66 |
| CC(=O)N1CCO[C@@H]2CN(C(=O)NCc3ccccc3)CC[C@@H]2C1 | 51.2 |
